Test results published in PubChem BioAssay (NCI).
Compounds without any hit were thinned out: in the full panel of roughly 83,000, 20% have a hit.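 Values shown are percent growth following 48 h exposure of cells in 96-well plates to a single concentration of compound; below 10 was considered active.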 A number with no mark means an inactive call. Calls of active or inactive are those of the source.

Tested on: SF-539 CNS
Experiment: NCI-60 one-dose screen, 48 h (100 = growth as untreated, 0 = no growth, -100 = all killed)
Conditions: 10 µM unless noted

Structure (SMILES) | growth
O=C(Nc1ccccc1)Nc1ncnc2c1ncn2-c1ccc(Cl)cc1 | 107%
CC(C)c1ccc(C(=O)Nc2nc3ccc(O)c(CN(C)C)c3s2)cc1 | 69%
Cc1ccc(Nn2c(SCC(=O)Nc3nc(-c4ccccc4)cs3)nc(C)c2C)cc1 | 73.7%
N#CC(C#N)N=Nc1ccc(Br)cc1 | 30.4%
CCN1C(=S)N(c2ccccc2)C2C1NN=c1s/c(=C3\C(=O)N(C(C)C)c4ccccc43)c(=O)n12 (stereo not drawn) | 10.4%
CSc1nc2ccccc2cc1/C=[N+](\[O-])c1ccccc1 | 19.7%
CN1CCN(c2cc(Nc3cc(C4CC4)[nH]n3)nc(Nc3ccc(CC(=O)NCc4cccc(F)c4)cc3)n2)CC1 | -22.9% (active)
C=CCN=c1sc2c(n1NC(=O)c1cc3ccc1CCc1ccc(cc1)CC3)C(=O)c1ccccc1C2=O | -98.3% (active)
Cn1cc(-c2csc(-c3cn(C(=O)OC(C)(C)C)c4ccc(Br)cc34)n2)c2ccnc(Cl)c21 | 55.5%
CSc1oc(C)nc1[P+](c1ccccc1)(c1ccccc1)c1ccccc1 | 79.6%
C=C1C(=O)O[C@H]2[C@H]1CC/C(Cn1cc(-c3ccccc3)nn1)=C\CC[C@@]1(C)O[C@@H]21 | -34.2% (active)
O=S(=O)(c1ccccc1)n1cc2c(c1)-c1nc(Nc3ncccn3)sc1CC2 | 35.6%
Cc1[nH]c(C(=O)Nc2ccccc2OC2CCNCC2)c(Cl)c1Cl | -94.1% (active)
COc1ccc(-c2cc(-c3ccc(Cl)cc3)c(C#N)c(=O)n2Cc2ccc(C(=O)Nc3ccccc3N)cc2)cc1 | 74%
O=C(CN1CCCCC1)Nc1nc(-c2cc3ccccc3oc2=O)cs1 | 103%
Oc1ccc(Cl)cc1/C=N\NC(=S)N/N=C/c1cc(Cl)ccc1O | 20%
COC12C=C/C(=C(/C(=O)OCc3ccncn3)C(=O)CCCCCCCCC3(OC)C=C/C(=C(/C(=O)OCc4ccncn4)C(=O)CCCCCCCC1)O3)O2 | -18.2% (active)
COc1ccc2c(c1)N(CCO)C1=C(C(=O)OC1)C2c1cccc(F)c1 (stereo not drawn) | -17.3% (active)
CC(=O)Oc1ccc(/C(=C(\C)c2ccc(Cl)cc2)c2ccc(OCCN3CCCCC3)cc2)cc1 | 28.2%
O=C(N(c1ccccc1)c1ccccc1)n1cc(I)c2nc(Cl)nc(Cl)c21 | 56.8%

Structure (SMILES) | growth
N#Cc1nc(-c2ccccc2)oc1S(=O)(=O)N1CCN(c2ccccc2)CC1 | 100%
Cc1ccc(NC(=O)c2sc3nc(C)c(Br)c(C)c3c2N)cc1 | 65.1%
O=C(CN1C(=O)S/C(=C\C(Cl)=C\c2ccccc2)C1=O)NCCc1ccc(O)cc1 | 15.6%
O=C(/C=C/c1cn(-c2ccccc2)nc1-c1ccc(Cl)cc1)c1ccc(F)cc1 | 96.6%
CCOC(=O)c1c(NC(=O)c2cccc(C(F)(F)F)c2)sc2c(CN(C)C)c(O)ccc12 | 49.3%
N#Cc1c(-c2ccccc2)cc(-c2ccc(Nc3nc(Nc4ccc(Cl)cc4)nc(Nc4ccc(Cl)cc4)n3)cc2)nc1N | -53.9% (active)
O=C(/C=C/c1cccs1)Nc1ncc(Cc2ccccc2F)s1 | -4.04% (active)
O=S(=O)(Nc1cc(Cl)ccc1Cl)c1ccc(-c2cnc(C3CC3)o2)cc1 | 25.1%
CCOC(=O)c1ccc2c(c1)nc(-c1ccccc1)n2C1CCCCC1 | 104%
CC(=O)N1N=C(c2ccc(C(F)(F)F)c(F)c2)CC1c1[nH]c(C)c(C(=O)NCC(F)(F)F)c1C (stereo not drawn) | 56.3%
O=C(CN1C(=O)S/C(=C\c2ccccc2)C1=O)Nc1ncc(Cc2ccccc2Cl)s1 | 94.8%
COc1cc(OCc2cccc(Br)c2C)cc(OC)c1C=O | 91.9%
COc1cc(NS(=O)(=O)c2ccc(-c3cnc(C4CC4)o3)cc2)ccc1F | 1.5% (active)
COC1=CC(c2ccc[nH]2)=N/C1=C\c1[nH]c(C)c(CC(=O)OCc2ccccc2)c1CCC(=O)OCc1ccccc1 | -78.1% (active)
Clc1cccc(Nc2ncnc3ccc(-c4cnc5[nH]ccc5c4)cc23)c1 | 84%
COc1cc2ncnc(Nc3ccc(F)c(Cl)c3)c2cc1OCC(=O)N1CCN(c2ccccc2)CC1 | 104%
O=C1Nc2ccccc2/C1=C/c1nc2ccccc2c(=O)[nH]1 | 93.6%
CNc1nnc2n(-c3ccccc3)c(=O)c3cnn(-c4ccccc4)c3n12 | 83.5%
C=C1C(=O)O[C@H]2[C@H]1CC/C(COC(=O)c1cc3ccccc3s1)=C\CC[C@@]1(C)O[C@@H]21 | -88.4% (active)

Tested on: UACC-257 melanoma
Experiment: as above
Conditions: 10 µM unless noted

Structure (SMILES) | growth
O=C(Nc1ccccc1)Nc1ncnc2c1ncn2-c1ccc(Cl)cc1 | 109%
CC(C)c1ccc(C(=O)Nc2nc3ccc(O)c(CN(C)C)c3s2)cc1 | 50.9%
Cc1ccc(Nn2c(SCC(=O)Nc3nc(-c4ccccc4)cs3)nc(C)c2C)cc1 | 54.1%
N#CC(C#N)N=Nc1ccc(Br)cc1 | 10%
CCN1C(=S)N(c2ccccc2)C2C1NN=c1s/c(=C3\C(=O)N(C(C)C)c4ccccc43)c(=O)n12 (stereo not drawn) | 92.7%
CSc1nc2ccccc2cc1/C=[N+](\[O-])c1ccccc1 | 90%
CN1CCN(c2cc(Nc3cc(C4CC4)[nH]n3)nc(Nc3ccc(CC(=O)NCc4cccc(F)c4)cc3)n2)CC1 | 40.9%
C=CCN=c1sc2c(n1NC(=O)c1cc3ccc1CCc1ccc(cc1)CC3)C(=O)c1ccccc1C2=O | -72.6% (active)
Cn1cc(-c2csc(-c3cn(C(=O)OC(C)(C)C)c4ccc(Br)cc34)n2)c2ccnc(Cl)c21 | 70.3%
CSc1oc(C)nc1[P+](c1ccccc1)(c1ccccc1)c1ccccc1 | 20.5%
C=C1C(=O)O[C@H]2[C@H]1CC/C(Cn1cc(-c3ccccc3)nn1)=C\CC[C@@]1(C)O[C@@H]21 | -46.5% (active)
O=S(=O)(c1ccccc1)n1cc2c(c1)-c1nc(Nc3ncccn3)sc1CC2 | 50.4%
Cc1[nH]c(C(=O)Nc2ccccc2OC2CCNCC2)c(Cl)c1Cl | 13.7%
COc1ccc(-c2cc(-c3ccc(Cl)cc3)c(C#N)c(=O)n2Cc2ccc(C(=O)Nc3ccccc3N)cc2)cc1 | 105%
O=C(CN1CCCCC1)Nc1nc(-c2cc3ccccc3oc2=O)cs1 | 102%
Oc1ccc(Cl)cc1/C=N\NC(=S)N/N=C/c1cc(Cl)ccc1O | 21.8%
COC12C=C/C(=C(/C(=O)OCc3ccncn3)C(=O)CCCCCCCCC3(OC)C=C/C(=C(/C(=O)OCc4ccncn4)C(=O)CCCCCCCC1)O3)O2 | 4.41% (active)
COc1ccc2c(c1)N(CCO)C1=C(C(=O)OC1)C2c1cccc(F)c1 (stereo not drawn) | 67.6%
CC(=O)Oc1ccc(/C(=C(\C)c2ccc(Cl)cc2)c2ccc(OCCN3CCCCC3)cc2)cc1 | -34.9% (active)
O=C(N(c1ccccc1)c1ccccc1)n1cc(I)c2nc(Cl)nc(Cl)c21 | 53.7%

Structure (SMILES) | growth
N#Cc1nc(-c2ccccc2)oc1S(=O)(=O)N1CCN(c2ccccc2)CC1 | 92.7%
Cc1ccc(NC(=O)c2sc3nc(C)c(Br)c(C)c3c2N)cc1 | 90.3%
O=C(CN1C(=O)S/C(=C\C(Cl)=C\c2ccccc2)C1=O)NCCc1ccc(O)cc1 | 60.9%
O=C(/C=C/c1cn(-c2ccccc2)nc1-c1ccc(Cl)cc1)c1ccc(F)cc1 | 104%
CCOC(=O)c1c(NC(=O)c2cccc(C(F)(F)F)c2)sc2c(CN(C)C)c(O)ccc12 | -10.5% (active)
N#Cc1c(-c2ccccc2)cc(-c2ccc(Nc3nc(Nc4ccc(Cl)cc4)nc(Nc4ccc(Cl)cc4)n3)cc2)nc1N | -12.1% (active)
O=C(/C=C/c1cccs1)Nc1ncc(Cc2ccccc2F)s1 | 58.6%
O=S(=O)(Nc1cc(Cl)ccc1Cl)c1ccc(-c2cnc(C3CC3)o2)cc1 | 50.6%
CCOC(=O)c1ccc2c(c1)nc(-c1ccccc1)n2C1CCCCC1 | 78.2%
CC(=O)N1N=C(c2ccc(C(F)(F)F)c(F)c2)CC1c1[nH]c(C)c(C(=O)NCC(F)(F)F)c1C (stereo not drawn) | 91.6%
O=C(CN1C(=O)S/C(=C\c2ccccc2)C1=O)Nc1ncc(Cc2ccccc2Cl)s1 | 96.9%
COc1cc(OCc2cccc(Br)c2C)cc(OC)c1C=O | 83%
COc1cc(NS(=O)(=O)c2ccc(-c3cnc(C4CC4)o3)cc2)ccc1F | 69%
COC1=CC(c2ccc[nH]2)=N/C1=C\c1[nH]c(C)c(CC(=O)OCc2ccccc2)c1CCC(=O)OCc1ccccc1 | -46% (active)
Clc1cccc(Nc2ncnc3ccc(-c4cnc5[nH]ccc5c4)cc23)c1 | 75%
COc1cc2ncnc(Nc3ccc(F)c(Cl)c3)c2cc1OCC(=O)N1CCN(c2ccccc2)CC1 | 107%
O=C1Nc2ccccc2/C1=C/c1nc2ccccc2c(=O)[nH]1 | 104%
CNc1nnc2n(-c3ccccc3)c(=O)c3cnn(-c4ccccc4)c3n12 | 95.7%
C=C1C(=O)O[C@H]2[C@H]1CC/C(COC(=O)c1cc3ccccc3s1)=C\CC[C@@]1(C)O[C@@H]21 | -63.3% (active)
